In ChEMBL document CHEMBL1961873, “Compounds: GSK PKIS; Assays: Nanosyn kinase panel” (2012) one finds inhibition data, which are given here for 14 compounds.

Experiment [1] deals with T1, Muscle, skeletal receptor tyrosine-protein kinase (Homo sapiens) (UniProt O15146).
T1 sequence (whole entry): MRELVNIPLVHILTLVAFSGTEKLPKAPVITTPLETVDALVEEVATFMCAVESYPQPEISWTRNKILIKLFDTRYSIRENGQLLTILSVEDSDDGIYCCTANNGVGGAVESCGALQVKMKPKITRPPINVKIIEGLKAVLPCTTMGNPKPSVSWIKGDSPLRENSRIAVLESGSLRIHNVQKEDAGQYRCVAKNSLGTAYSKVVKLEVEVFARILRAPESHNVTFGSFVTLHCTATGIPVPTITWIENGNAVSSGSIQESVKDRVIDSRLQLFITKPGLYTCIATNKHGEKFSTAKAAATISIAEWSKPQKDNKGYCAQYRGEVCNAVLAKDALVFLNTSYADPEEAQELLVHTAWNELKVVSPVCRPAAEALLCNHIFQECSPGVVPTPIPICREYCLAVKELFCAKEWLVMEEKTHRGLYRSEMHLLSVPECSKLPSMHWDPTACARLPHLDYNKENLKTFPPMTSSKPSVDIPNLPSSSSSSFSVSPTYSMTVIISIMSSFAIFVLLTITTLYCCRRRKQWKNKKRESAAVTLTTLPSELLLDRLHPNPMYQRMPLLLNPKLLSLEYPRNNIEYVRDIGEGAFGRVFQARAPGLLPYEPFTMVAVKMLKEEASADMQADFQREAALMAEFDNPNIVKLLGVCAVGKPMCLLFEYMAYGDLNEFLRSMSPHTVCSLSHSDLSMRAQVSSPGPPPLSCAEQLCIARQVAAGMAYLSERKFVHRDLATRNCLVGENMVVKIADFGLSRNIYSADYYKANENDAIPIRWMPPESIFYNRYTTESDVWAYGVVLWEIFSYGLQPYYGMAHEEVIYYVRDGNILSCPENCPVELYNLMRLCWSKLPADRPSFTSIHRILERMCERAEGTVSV
The following applies: at 1 µM.

Experiment [2] concerns the target Platelet-derived growth factor receptor alpha (Homo sapiens) (UniProt P16234). As to conditions: at 0.1 µM.
Experiment [3] shares this target. As to conditions: at 1 µM.
Experiment [4] has as its system Platelet-derived growth factor receptor alpha (Homo sapiens), P16234 [D842V]. The following applies: at 0.1 µM.
Experiment [5] shares this test system. The following applies: at 1 µM.
The test system of experiment [6] is Platelet-derived growth factor receptor alpha (Homo sapiens), P16234 [T674I]. As to conditions: at 0.1 µM.
Platelet-derived growth factor receptor alpha (Homo sapiens), P16234 [T674I], sequence (P16234 whole entry T674I): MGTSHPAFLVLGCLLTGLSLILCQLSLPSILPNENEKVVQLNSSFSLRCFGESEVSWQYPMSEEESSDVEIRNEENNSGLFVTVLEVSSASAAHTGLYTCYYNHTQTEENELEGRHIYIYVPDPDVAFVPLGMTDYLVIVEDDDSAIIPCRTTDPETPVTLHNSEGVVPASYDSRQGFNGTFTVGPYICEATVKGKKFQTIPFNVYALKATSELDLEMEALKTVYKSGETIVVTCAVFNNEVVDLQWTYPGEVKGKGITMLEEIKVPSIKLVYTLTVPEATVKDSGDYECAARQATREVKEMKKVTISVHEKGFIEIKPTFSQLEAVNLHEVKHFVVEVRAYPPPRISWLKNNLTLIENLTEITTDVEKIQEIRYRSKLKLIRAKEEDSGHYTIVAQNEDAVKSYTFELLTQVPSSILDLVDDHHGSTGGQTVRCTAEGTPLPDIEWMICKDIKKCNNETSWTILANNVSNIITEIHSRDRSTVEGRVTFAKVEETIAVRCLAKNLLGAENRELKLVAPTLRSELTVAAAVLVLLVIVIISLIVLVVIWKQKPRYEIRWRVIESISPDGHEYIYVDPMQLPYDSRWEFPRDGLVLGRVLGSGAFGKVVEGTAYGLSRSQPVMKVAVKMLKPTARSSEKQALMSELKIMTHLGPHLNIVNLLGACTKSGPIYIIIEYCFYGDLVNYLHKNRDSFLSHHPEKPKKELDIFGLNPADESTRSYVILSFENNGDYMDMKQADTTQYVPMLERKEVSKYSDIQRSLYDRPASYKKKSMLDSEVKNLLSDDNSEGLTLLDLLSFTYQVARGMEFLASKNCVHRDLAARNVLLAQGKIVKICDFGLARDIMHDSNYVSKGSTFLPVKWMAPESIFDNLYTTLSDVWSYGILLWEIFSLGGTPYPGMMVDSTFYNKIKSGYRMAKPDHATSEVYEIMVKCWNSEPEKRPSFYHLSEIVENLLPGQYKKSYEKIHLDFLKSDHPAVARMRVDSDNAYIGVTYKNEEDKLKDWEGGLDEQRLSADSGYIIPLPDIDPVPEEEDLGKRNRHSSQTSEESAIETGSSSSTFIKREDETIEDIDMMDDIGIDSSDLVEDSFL
For experiment [7] the test system is unchanged. The following applies: at 1 µM.
In experiment [8] the test system is Platelet-derived growth factor receptor alpha (Homo sapiens), P16234 [V561D]. As to conditions: at 0.1 µM.
Platelet-derived growth factor receptor alpha (Homo sapiens), P16234 [V561D], sequence (P16234 whole entry V561D): as the sequence (P16234 whole entry T674I) above, with V561D, I674T counted along it
Experiment [9] has the same test system. As to conditions: at 1 µM.
The target in experiment [10] is Platelet-derived growth factor receptor beta (Homo sapiens) (UniProt P09619). As to conditions: at 0.1 µM.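 Note: reported value is the mean percent inhibition of the kinase.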
Platelet-derived growth factor receptor beta (Homo sapiens), sequence (P09619 whole entry): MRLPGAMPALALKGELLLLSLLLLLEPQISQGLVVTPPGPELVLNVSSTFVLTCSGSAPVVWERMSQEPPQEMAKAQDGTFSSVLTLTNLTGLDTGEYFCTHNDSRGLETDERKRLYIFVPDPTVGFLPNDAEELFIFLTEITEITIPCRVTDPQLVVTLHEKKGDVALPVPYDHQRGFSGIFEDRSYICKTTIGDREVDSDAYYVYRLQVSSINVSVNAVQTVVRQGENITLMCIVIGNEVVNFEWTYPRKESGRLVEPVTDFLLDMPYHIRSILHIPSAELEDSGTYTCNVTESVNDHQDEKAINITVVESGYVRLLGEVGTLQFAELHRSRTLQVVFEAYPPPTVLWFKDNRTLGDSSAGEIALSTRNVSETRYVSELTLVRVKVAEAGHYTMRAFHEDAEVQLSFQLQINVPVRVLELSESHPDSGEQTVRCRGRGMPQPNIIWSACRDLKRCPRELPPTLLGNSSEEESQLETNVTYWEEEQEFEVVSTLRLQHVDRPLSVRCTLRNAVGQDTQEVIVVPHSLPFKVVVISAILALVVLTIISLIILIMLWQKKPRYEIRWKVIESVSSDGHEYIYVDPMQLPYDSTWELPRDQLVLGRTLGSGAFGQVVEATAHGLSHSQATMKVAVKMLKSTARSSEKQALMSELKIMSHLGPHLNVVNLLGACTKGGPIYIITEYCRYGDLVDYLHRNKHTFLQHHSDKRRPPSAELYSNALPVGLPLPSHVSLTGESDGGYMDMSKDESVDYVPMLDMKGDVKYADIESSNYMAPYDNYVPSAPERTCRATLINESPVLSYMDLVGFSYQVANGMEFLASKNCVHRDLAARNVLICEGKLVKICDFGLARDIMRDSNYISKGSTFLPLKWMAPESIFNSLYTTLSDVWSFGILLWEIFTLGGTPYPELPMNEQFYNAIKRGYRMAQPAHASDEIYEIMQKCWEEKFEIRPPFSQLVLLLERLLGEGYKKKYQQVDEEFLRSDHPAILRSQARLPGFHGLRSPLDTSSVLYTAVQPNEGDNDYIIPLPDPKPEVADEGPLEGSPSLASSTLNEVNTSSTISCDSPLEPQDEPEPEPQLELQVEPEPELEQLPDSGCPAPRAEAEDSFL

Platelet-derived growth factor receptor alpha (Homo sapiens), sequence (P16234 whole entry): as the sequence (P16234 whole entry T674I) above, with I674T counted along it
Platelet-derived growth factor receptor alpha (Homo sapiens), P16234 [D842V], sequence (P16234 whole entry D842V): as the sequence (P16234 whole entry T674I) above, with I674T, D842V counted along it

Take `Cc1ccc2c(-c3ccnc(Nc4ccccc4)n3)c(-c3ccc(F)cc3)nn2n1`: the inhibition turned out to be 4.61% in [1]; 14.8% in experiment [2]; 47.9% in experiment [3]; 8.2% in experiment [4]; 46.6% in experiment [5]; 4.09% in experiment [6]. Besides, the inhibition in [7] was 4.32%; in [8], 11.6%; in experiment [9] it was 59.1%; in experiment [10], 22.5%.
For the compound `CNC(=O)c1cccc(C#Cc2cncnc2Nc2ccc(OCc3cccc(F)c3)c(Cl)c2)c1`, the inhibition in experiment [1] was -1.15%; in experiment [2] it was 5.17%; in experiment [3], 17.4%; in experiment [4], -0.74%; in experiment [5] it was 2.9%; in experiment [6] it was 1.03%. Further, the inhibition in experiment [7] was 2.59%; in experiment [8], 0.66%; in [9] it was 4.6%; in experiment [10], 4.41%.
Take `COc1cc(Nc2nccc(Nc3ccc4c(C)n[nH]c4c3)n2)cc(OC)c1OC`: the inhibition came to 72.5% in experiment [1]; 76% in [2]; 91.6% in experiment [3]; 50% in experiment [4]; 90.2% in [5]; 11.4% in experiment [6]. The inhibition was 59% in experiment [7], 71.4% in experiment [8], 96.5% in [9] and 74.4% in [10].
For `CN(C)CCOc1ccc(-c2nc(-c3ccncc3)c(-c3ccc4c(c3)CC/C4=N\O)[nH]2)cc1`, the inhibition in experiment [1] is 3.72%; in experiment [2] it was 8.1%; in experiment [3] it was 15.9%; in experiment [4], 0.79%; in [5], 3.47%; in [6], 3.47%. The inhibition in experiment [7] is 8.38%; in experiment [8] it was 2.97%; in experiment [9], 5.35%; in experiment [10], 4.84%.
As to `CS(=O)(=O)CCNCc1coc(-c2ccc3ncnc(Nc4ccc(OCc5ccccc5)cc4)c3c2)c1`, the inhibition in experiment [1] turned out to be 4.59%; in [2], 7.28%; in experiment [3] it was 11.5%; in [4], 3.71%; in experiment [5] it was 4.82%; in experiment [6] it was 3.65%. Besides, the inhibition in experiment [7] is 6.58%; in [8] it was 3.61%; in experiment [9], 12.8%; in [10] it was 3.03%.
`CCn1c(-c2nonc2N)nc2c(C#CC(C)(C)O)ncc(OC3CCNCC3)c21`: the inhibition in experiment [1] stood at 5.05%; in experiment [2], 4.05%; in [3] it was 19.5%; in experiment [4], 5.06%; in [5], 33.8%; in experiment [6] it was 4.95%. The inhibition in experiment [7] worked out at 28.3%; in experiment [8], 2.59%; in experiment [9], 17%; in experiment [10] it was 5.33%.
Consider `CS(=O)(=O)CCNCc1ccc(-c2ccc3ncnc(Nc4ccc(OCc5ccccc5)c(C(F)(F)F)c4)c3c2)o1`, for which the inhibition in experiment [1] is -0.25%; in experiment [2], 6.22%; in experiment [3], 7.17%; in experiment [4] it was 2.98%; in [5], 2.15%; in experiment [6] it was 3.58%. Besides, the inhibition in experiment [7] was found to be 5.04%; in experiment [8], 3.38%; in experiment [9] it was 1.15%; in [10], 1.55%.
Consider `CNC(=O)c1cncc(/C=C/c2ccccc2Cl)c1`, for which the inhibition in experiment [1] was 8.03%; in [2] it was 7.6%; in experiment [3] it was 19.1%; in experiment [4], -1.08%; in experiment [5] it was 4.93%; in experiment [6] it was 2.9%. For the same compound, the inhibition turned out to be 2.13% in experiment [7], 4.99% in experiment [8], 23.1% in experiment [9] and 7.75% in experiment [10].
Take `COc1ccc(CNC(=O)c2ccc(-c3cc(-c4nnc(C)o4)ccc3C)cc2)cc1`: the inhibition in experiment [1] was -7.05%; in experiment [2], 12.6%; in experiment [3] it was 16.5%; in experiment [4] it was 3.66%; in experiment [5] it was 3.96%; in experiment [6], 5.1%. Moreover, the inhibition in experiment [7] turned out to be 6.47%; in experiment [8] it was 7.3%; in experiment [9] it was 4.07%; in experiment [10] it was 8.68%.
With `CNC(=O)c1cc(-c2ccc(F)cc2)cc(-c2ccc(S(=O)(=O)N3CCCC3)cc2)c1N`, the inhibition stood at 0.83% in experiment [1]; 3.69% in experiment [2]; 7.98% in [3]; 2.05% in experiment [4]; 1.76% in [5]; 2.94% in [6]. Further, the inhibition in experiment [7] was 2.93%; in experiment [8], 3.32%; in experiment [9], 2.29%; in experiment [10], 3.45%.
Consider `CC(=O)NCc1cccc(C#Cc2cncnc2Nc2ccc(OCc3cccc(F)c3)c(Cl)c2)c1`, for which the inhibition in experiment [1] turned out to be 3.72%; in experiment [2] it was 0.56%; in experiment [3] it was 6.14%; in [4], 1.48%; in experiment [5] it was 1.63%; in experiment [6], 2.23%. Moreover, the inhibition came to 3.66% in experiment [7], 5.19% in [8], 2.8% in experiment [9] and 0.9% in [10].
As to `Nc1nc(-c2ccc(F)cc2)c(-c2ccc3ncccc3n2)s1`, the inhibition in [1] amounted to 7.29%; in experiment [2] it was 16.9%; in [3], 51.7%; in experiment [4], 14.4%; in experiment [5], 61.6%; in experiment [6], 9.38%. In addition, the inhibition in experiment [7] turned out to be 11.5%; in [8], 13.2%; in experiment [9] it was 49.5%; in experiment [10], 10.9%.
On to `CN1CCC(n2cnc(-c3ccc(F)cc3)c2-c2ccnc(Nc3ccccc3)n2)CC1`, for which the inhibition in experiment [1] came out at 2.15%; in experiment [2] it was 8.81%; in experiment [3], 22.1%; in experiment [4], 4.56%; in experiment [5], 18.6%; in experiment [6], 5.9%. For the same compound, the inhibition in [7] was found to be 5.98%; in experiment [8], 5.65%; in [9] it was 15.5%; in experiment [10] it was 7.67%.
On to `CC(=O)Nc1cccc(C#Cc2cncnc2Nc2ccc(OCc3cccc(F)c3)c(Cl)c2)c1`, for which the inhibition is 6.82% in experiment [1]; 8.71% in experiment [2]; 15.1% in experiment [3]; 1.39% in experiment [4]; 1.82% in experiment [5]; 5.24% in [6]. The inhibition in experiment [7] is 1.24%; in experiment [8], -4.05%; in experiment [9] it was 4.74%; in [10], 3.29%.

As a reminder, the inhibition is the drop in the measured response relative to a control, in per cent.
